{"source": "the supplement of paper PMC9262897", "about": "“Low-cost anti-mycobacterial drug discovery using engineered E. coli” (Nature Communications, 2022)", "note": "Counter-ions that a name gives are not always drawn. ± gives the standard deviation of the averaged measurements."}
{"tested_on": "E. coli TESEC Mtb Alr", "assay": "growth (OD600 after 10 h); higher = more growth (less inhibition)", "settings": "arabinose 10000000 nM; compound 0.1 mM; raw OD600 reference: median of DMSO wells […], cell-free background 0.052", "procedure": "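TESEC Mtb Alr E. coli (ΔaraC ΔtolC ΔentC Δalr ΔdadX, arabinose-inducible Mtb Alr) or the Alr+ wild-type control strain, grown in defined M9-fructose medium without D-alanine in 96-well plates with Prestwick library compounds at 0.1 mM and 1% DMSO. Low Alr induction is 0.1 µM arabinose and high induction is 10 mM arabinose.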"}
{"smiles": "Nc1nc(=O)[nH]cc1F", "note": "[Flucytosine]", "growth": "0.333 ± 0.02"}
{"smiles": "CN(C)CCC[C@@]1(c2ccc(F)cc2)OCc2cc(C#N)ccc21", "note": "[Escitalopram oxalate]", "growth": "0.352 ± 0.0066"}
{"smiles": "CCOC(=O)OC(C)OC(=O)[C@@H]1N2C(=O)[C@@H](NC(=O)[C@H](N)c3ccccc3)[C@H]2SC1(C)C", "note": "(stereo partly specified) [Bacampicillin hydrochloride]", "growth": "0.338 ± 0.017"}
{"smiles": "CN1CCCN=C1/C=C/c1cccs1", "note": "[Pyrantel tartrate]", "growth": "0.3434 ± 0.0026"}
{"smiles": "CN1CCOC(c2ccccc2)c2ccccc2C1", "note": "(stereo unspecified) [Nefopam hydrochloride]", "growth": "0.327 ± 0.021"}
{"smiles": "c1ccc2c(CC3=NCCN3)cccc2c1", "note": "[Naphazoline hydrochloride]", "growth": "0.323 ± 0.018"}
{"smiles": "COc1cc(C)nc(-n2nc(C)cc2OC)n1", "note": "[Epirizole]", "growth": "0.27 ± 0.12"}
{"smiles": "CCc1cccc2c3c([nH]c12)C(CC)(CC(=O)O)OCC3", "note": "(stereo unspecified) [Etodolac]", "growth": "0.264 ± 0.013"}
{"smiles": "C[C@]12CC[C@@H]3c4ccc(O)cc4CC[C@H]3[C@@H]1C[C@@H](O)[C@@H]2O", "note": "[Estriol]", "growth": "0.258 ± 0.013"}
{"smiles": "N#Cc1ccc(C(c2ccc(C#N)cc2)n2cncn2)cc1", "note": "[Letrozole]", "growth": "0.309 ± 0.016"}
{"smiles": "Cc1cc(C2CCCCC2)n(O)c(=O)c1", "note": "[Ciclopirox ethanolamine]", "growth": "0.0634 ± 0.0046"}
{"smiles": "CC(=O)/N=c1/sc(S(N)(=O)=O)nn1C", "note": "[Methazolamide]", "growth": "0.348 ± 0.027"}
{"smiles": "CC(C)NC[C@H](O)COc1ccc(CC(N)=O)cc1", "note": "[(S)-(-)-Atenolol]", "growth": "0.341 ± 0.022"}
{"smiles": "COc1cc(OC)c(C(=O)CCCN2CCCC2)c(OC)c1", "note": "[Buflomedil hydrochloride]", "growth": "0.345 ± 0.0037"}
{"smiles": "CCN1CCC[C@H]1CNC(=O)c1c(OC)ccc(Br)c1OC", "note": "[Remoxipride Hydrochloride]", "growth": "0.338 ± 0.039"}
{"smiles": "CN(C)c1nc(N(C)C)nc(N(C)C)n1", "note": "[Altretamine]", "growth": "0.317 ± 0.02"}
{"smiles": "Nc1ccn([C@@H]2O[C@H](CO)[C@@H](O)[C@@H]2O)c(=O)n1", "note": "[Cytarabine]", "growth": "0.31 ± 0.0066"}
{"smiles": "CC(N)C12CC3CC(CC(C3)C1)C2", "note": "(stereo unspecified) [Rimantadine Hydrochloride]", "growth": "0.345 ± 0.011"}
{"smiles": "Cn1c(=O)c2nc[nH]c2n(C)c1=O", "note": "[Theophylline monohydrate]", "growth": "0.338 ± 0.01"}
{"smiles": "O=C(O)c1ccccc1OP(=O)(O)O", "note": "[Fosfosal]", "growth": "0.366 ± 0.0071"}
{"smiles": "COC(=O)Nc1nc2cc(C(=O)c3ccccc3)ccc2[nH]1", "note": "[Mebendazole]", "growth": "0.342 ± 0.017"}
{"smiles": "O=c1[nH]cc(F)c(=O)[nH]1", "note": "[5-fluorouracil]", "growth": "0.134 ± 0.013"}
{"smiles": "CCc1nn(CCCN2CCN(c3cccc(Cl)c3)CC2)c(=O)n1CCOc1ccccc1", "note": "[Nefazodone HCl]", "growth": "0.0515 ± 0.001"}
{"smiles": "COc1cc(NC(C)CCCN)c2ncccc2c1", "note": "(stereo unspecified) [Primaquine diphosphate]", "growth": "0.08 ± 0.024"}
{"smiles": "CNS(=O)(=O)Cc1ccc2[nH]cc(CCN(C)C)c2c1", "note": "[Sumatriptan succinate]", "growth": "0.353 ± 0.0071"}
{"smiles": "Cc1ccc(N(CC2=NCCN2)c2cccc(O)c2)cc1", "note": "[Phentolamine hydrochloride]", "growth": "0.352 ± 0.026"}
